Laboratory results taken from publication PMC4552634, “A New Set of Chemical Starting Points with Plasmodium falciparum Transmission-Blocking Potential for Antimalarial Drug Discovery” (PLoS ONE, 2015).
The whole screen tested about 13,000 compounds, of which about 3,200 (25%) showed an effect of 50% or more. The list shows a part of the results.

Test system: P. falciparum stage V gametocytes
Design: BacTiter-Glo ATP luminescence viability of purified stage V gametocytes in 384-well plates, per cent inhibition versus DMSO
Settings: 48 h, 5 µM; inhibitor

SMILES | % Inhibition
COc1ccc2nccc([C@@H](O)CN3CCC(NCc4cc5cccc(OCc6ccccc6)c5[nH]4)CC3)c2c1 [TCMDC-141117] | 10.73%
O=C(NCc1ccco1)c1ccc(CN2CCN(C(c3ccccc3)c3ccccc3)CC2)cc1 [TCMDC-140763] | -11.73%
CN(C)CCN(Cc1ccc(-c2ccc(CNCCc3ccccc3)cc2)nc1)C(=O)CCC1CCCC1 [TCMDC-141402] | 63.7%
Cc1cc(C2CCN(CCCCNC(=O)c3ccc(-c4ccc(C(F)(F)F)cc4)cc3)CC2)c(C)cc1OCCOC1CCCCO1 (centres unmarked) [TCMDC-138802] | -43.58%
CC1(C)N=C(N)N=C(N)N1OCCCOc1cccc2ccccc12 [TCMDC-131626] | 30.73%
CNC(=O)c1cnc(Nc2ccc(N3CCN(C)CC3)cc2)nc1Nc1ccccc1OC [TCMDC-141382] | -26.7%
CC(C)(C)NS(=O)(=O)c1cc(C(=O)N2CCC(CCN3CCC(C(=O)c4ccc(F)cc4)CC3)(c3cccc(F)c3)CC2)c(Cl)cc1F [TCMDC-135885] | 79.72%
OC(CNc1ccnc(Nc2ccc(Cl)cc2)n1)c1ccc(C(F)(F)F)cc1 (centres unmarked) [TCMDC-136597] | -19.72%
Cc1cccc2[nH]c(-c3ccc(-c4cccc(NC(=O)NCc5cccc(F)c5)c4)cc3)nc12 [TCMDC-133295] | 32.47%
COc1cccc(-c2ccc3ccnc(N)c3c2)c1 [TCMDC-133361] | 60.33%
O=C(Nc1cccc(CN2CCCN(Cc3ccc(O)cc3)CC2)c1)c1ccc(-c2ccccc2)cc1 [TCMDC-141850] | 69.39%
O=C(Nc1cccc(-c2cccc(-c3nc4ccc(C(F)(F)F)cc4[nH]3)c2)c1)c1csnn1 [TCMDC-136902] | 10.49%
O=C(c1ccc(F)c(F)c1)N1CCOC(CCN2CCC(c3ccccc3)CC2)(c2ccc(Cl)c(Cl)c2)C1 (stereo not drawn) [TCMDC-135337] | -91.33%
CC(C)Sc1nc2c(c(=O)n1Cc1ccco1)C1(CCCCC1)Cc1ccccc1-2 [TCMDC-125100] | 0.5988%
CCCCCCCCOc1ccc(N2C(N)=NC(N)=NC2(C)C)cc1 [TCMDC-137707] | -8.138%
CC(C)C[C@@H](/C=N/NC(N)=O)NC(=O)[C@H](CC(C)C)NC(=O)[C@H](CC(C)C)NC(=O)OCc1ccccc1 [TCMDC-139049] | -49.58%
O=C(Nc1ccc(C(F)(F)F)cc1)c1cc(Br)cnc1NCCCn1ccnc1 [TCMDC-136699] | 4.282%
CN1CCN(CC(=O)Nc2ccc(-c3cccc(-c4nc5ccc(F)cc5[nH]4)c3)cc2)CC1 [TCMDC-136973] | -61.95%

SMILES | % Inhibition
CC(C)CCN1CCC(Oc2ccc(NC(=O)c3ccsc3)cc2Cl)CC1 [TCMDC-133973] | 36.47%
COc1ccccc1CCNc1nc(C)cc(N[C@@H](Cc2ccccc2)C(=O)NCc2cccs2)n1 [TCMDC-134802] | 51.92%
COc1ccc2ncc(F)c(CCN3CC(O)C(CNCc4ccc5oc(=O)ccc5c4)C3)c2n1 (centres unmarked) [TCMDC-136499] | 11.09%
C(=N\Nc1nccc2sc(-c3ccccc3)cc12)/c1cccnc1 [TCMDC-135190] | -94.18%
COc1cc(Cn2ccc3c4c(N)nc(N)nc4ccc32)cc(OC)c1OC [TCMDC-137341] | 118.6%
COc1cc(F)c2ncc(Cl)c([C@H](O)CN3CCC(NCc4ccc5c(n4)NC(=O)CO5)CC3)c2c1 [TCMDC-135487] | 8.334%
CC(C)(C)c1ccc(S(=O)(=O)Nc2cc(Cl)ccc2Cn2ccc(N3CCNCC3)nc2=O)cc1 [TCMDC-132581] | 5.996%
N#Cc1ccc2c(c1)CCN(CCC1CCC(NC(=O)/C=C/c3cccc4ccccc34)CC1)CC2 (centres unmarked) [TCMDC-139777] | -39.21%
Cc1ccc(C)c2sc(N3CCN(C(=O)c4ccc([N+](=O)[O-])o4)CC3)nc12 [TCMDC-124315] | 103%
Cc1noc(-c2ccc3c(c2)CCN(CCC2CCC(NC(=O)/C=C/c4cccc(Cl)c4)CC2)CC3)n1 (stereo not drawn) [TCMDC-139877] | -87.8%
CC(CCc1ccccc1)NCC(O)c1ccc2c(c1)S(=O)(=O)c1ccccc1N2 (centres unmarked) [TCMDC-131254] | -29.84%
CC(C)C(=O)NC(c1ccc(Cl)cc1)c1ccc2cccnc2c1O (centres unmarked) [TCMDC-124343] | 44.71%
NCc1ccc(-c2ccc3c(N)nccc3c2)cc1 [TCMDC-133718] | 107.3%
CN(C)CCNc1nccc(N2CCc3ncnc(Nc4ccc(OCc5cccc(F)c5)c(Cl)c4)c3C2)n1 [TCMDC-135405] | 71.57%
O=C(Nc1ccc2c(c1)CCC2)c1cccc(CN2CCCN(Cc3cccc(O)c3)CC2)c1 [TCMDC-135957] | 14.29%
COc1ccccc1CCC(C)(C)NC(=O)CC(CCc1ccccc1)Nc1ccc(C#N)c2ccccc12 (centres unmarked) [TCMDC-132307] | 13.06%
CN1CCCc2ccc(NC(=O)Nc3ccc(-c4ccccc4)cc3)cc2C1 [TCMDC-133730] | -3.95%
